The source of these data is PubChem BioAssay.

Usually inhibition stands for the drop in the measured response relative to a control, in per cent.

For some assays here: Potency and affinity values are given separately. The source made the active and inactive calls.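 The calls were made as follows, unless noted: active = primary screen hit whose fluorescence ratio, in both repeats, exceeds the weak agonist control mean by 3 SD; inactive = the rest.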

In assay [1] the test system is TRPC4 beta (transient receptor potential cation channel C4), mouse. Description: TRPC4 cation channel opening, retest – cell-based, Fluo4 calcium, HEK293 TRPC4beta/mu-opioid, duplicates, 10 µM, confirmation (AID 2426;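 active = fluorescence ratio normalized to control raised more than 50% in primary screen plus both repeat runs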). As to conditions: Fluo4 calcium fluorescence, at 10 µM; stronger effect = higher value.
In assay [2] the test system is transient receptor potential cation channel C4 beta (TRPC4), mouse. The assay is described as follows: TRPC4 cation channel opening, second retest – cell-based, second round, Fluo4, HEK293 TRPC4beta/mu-opioid, 1 µM, confirmation (AID 2461;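 active = primary screen active and over 50% activation in each of two duplicate runs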). Conditions: Fluo4 calcium fluorescence, at 1 µM; stronger effect = higher value.
Assay [3] has as its system TRPC4 (transient receptor potential cation channel C4 beta), mouse. Description: potentiation of DAMGO EC20 TRPC4 response – cell-based, second round, Fluo-4, HEK293 TRPC4beta/mu-opioid, 1 µM, confirmation (AID 2554). As to conditions: DAMGO EC20, Fluo-4 calcium flux, at 1 µM; stronger effect = higher value.
The subject of assay [4] is TRPC4 beta (transient receptor potential cation channel C4), mouse. The assay is described as follows: potentiation of DAMGO EC20 TRPC4 response – cell-based, Fluo-4, HEK293 TRPC4beta/mu-opioid, confirmation (AID 2555;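 active = primary screen hit whose calcium fluorescence ratio, in both repeats, exceeds the weak agonist control mean by 3 SD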). Conditions: DAMGO EC20, Fluo-4 calcium flux, at 10 µM; stronger effect = higher value. In general terms: Calcium assays in cells follow changes in intracellular calcium, usually with a dye or a luminescent sensor.

Assay [5] addresses Short transient receptor potential channel 4 (Mus musculus) (UniProt Q9QUQ5). Description: blockers of DAMGO-evoked TRPC4 calcium flux – cell-based, Fluo4, HEK293 TRPC4beta/mu-opioid, confirmation (AID 2636;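 active = calcium signal cut by more than 3 SD below the full-agonist control yet still positive, in both repeats and the earlier primary screen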). Conditions: at 10 µM; stronger effect = higher value.
The target is the same in assay [6]. The assay is described as follows: blockers of DAMGO-evoked TRPC4 calcium flux – cell-based, second round, Fluo4, HEK293 TRPC4beta/mu-opioid, 1 µM, confirmation (AID 2637;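 active = calcium signal ratio cut to more than 3 SD under the fully stimulated control mean yet still positive, in both repeats and the primary screen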;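 as to inhibition: percent of integrated ratio relative to wells lacking test compound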). Conditions: at 1 µM; stronger effect = higher value.
Assay [7] shares this target. The assay is described as follows: calcium entry via TRPC4 opening agents – cell-based, HEK293 TRPC4/mu-opioid, Fluo-4 calcium, dose response (AID 434937;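 active = primary screen activator hit with a dose response curve and TRPC4 channel activation at any tested dose; inactive = no activation, no dose response, or not a primary hit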).
Assay [8] has the same target. Description: potentiation of DAMGO-evoked TRPC4 calcium signal – cell-based, HEK293 TRPC4/mu-opioid, Fluo-4 calcium, EC20 DAMGO, dose response (AID 434941;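 active = earlier screen potentiator hit that boosts the TRPC4 ion channel at some dose, with a dose response; inactive = no potentiation, no dose response, or not a prior hit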;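 also: calcium entry triggered by an EC20 dose of DAMGO at the co-expressed mu-opioid receptor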).
For assay [9], the target named is Short transient receptor potential channel 6 (Mus musculus) (UniProt Q61143). The assay is described as follows: TRPC6 blockade by TRPC4 inhibitor hits – cell-based, HEK293, membrane potential dye, duplicate, selectivity assay for TRPC4 inhibitor project, confirmation (AID 434948;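 active = active in primary screen and both duplicates, each dropping signal beyond three positive-control SD with fluorescence still positive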). As to conditions: HEK293 TRPC6, membrane potential dye fluorescence, at 10 µM, stimulated with maximal-effect acetylcholine; stronger effect = higher value.
Sequence of Short transient receptor potential channel 6 (Mus musculus) (Q61143 whole entry, looked up): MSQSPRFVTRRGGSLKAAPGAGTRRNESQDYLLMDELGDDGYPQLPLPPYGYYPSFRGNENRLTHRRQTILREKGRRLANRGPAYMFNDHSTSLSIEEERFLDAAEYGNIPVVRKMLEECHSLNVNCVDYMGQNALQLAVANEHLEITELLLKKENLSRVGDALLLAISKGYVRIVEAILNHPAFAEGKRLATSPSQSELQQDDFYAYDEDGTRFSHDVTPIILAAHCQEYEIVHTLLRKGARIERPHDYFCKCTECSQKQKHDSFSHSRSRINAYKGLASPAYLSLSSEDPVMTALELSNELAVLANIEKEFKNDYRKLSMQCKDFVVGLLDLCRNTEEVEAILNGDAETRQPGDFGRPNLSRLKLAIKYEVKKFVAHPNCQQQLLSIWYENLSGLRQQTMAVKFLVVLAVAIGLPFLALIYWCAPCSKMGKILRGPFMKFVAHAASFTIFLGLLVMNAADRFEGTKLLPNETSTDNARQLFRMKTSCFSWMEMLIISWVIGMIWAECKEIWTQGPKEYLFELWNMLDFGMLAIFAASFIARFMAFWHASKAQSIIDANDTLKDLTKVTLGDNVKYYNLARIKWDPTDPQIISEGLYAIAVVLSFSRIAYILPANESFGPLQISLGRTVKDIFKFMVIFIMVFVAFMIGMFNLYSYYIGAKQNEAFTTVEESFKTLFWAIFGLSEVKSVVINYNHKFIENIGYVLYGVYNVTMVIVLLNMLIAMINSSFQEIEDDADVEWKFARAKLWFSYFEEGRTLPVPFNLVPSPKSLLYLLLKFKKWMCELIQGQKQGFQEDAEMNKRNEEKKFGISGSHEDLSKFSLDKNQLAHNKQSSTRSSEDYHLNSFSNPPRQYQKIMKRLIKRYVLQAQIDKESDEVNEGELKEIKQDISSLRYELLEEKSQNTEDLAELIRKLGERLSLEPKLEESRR

For assay [10] the target is unchanged. The assay is described as follows: TRPC6 opening by TRPC4 activator hits – cell-based, HEK293, membrane potential dye, duplicate, selectivity assay for TRPC4 activator project, confirmation (AID 434950;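 active = membrane potential signal rise above negative control mean plus 3 SD in both duplicates, also active in the earlier TRPC4 screen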). As to conditions: HEK293 TRPC6, membrane potential fluorescence, at 10 µM; activation: stronger effect = higher value; outcome: activation.
The target is the same in assay [11]. Description: positive modulators of mouse TRPC6 channel – HEK293 cells, membrane potential dye, duplicate, selectivity assay for TRPC4 potentiator project, confirmation (AID 434952;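 active = compound raising the membrane signal above positive-control mean plus 3 SD in both repeats, and a primary screen hit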). Conditions: HEK293 TRPC6, membrane potential dye fluorescence, at 10 µM, maximal acetylcholine added after compound; stronger effect = higher value.
In assay [12] the target is Short transient receptor potential channel 4 (Mus musculus) (UniProt Q9QUQ5). The assay is described as follows: calcium flux activators in TRPC4/5HT1a cells, counter-screen for TRPC4 activator project, cell-based, second counter screen, HEK293 TRPC4/5HT1a, Fluo-4 (AID 434977;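 active = calcium signal rise above buffer-control mean plus 5 SD in both duplicates, and also a hit in the primary screen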). Conditions: Fluo-4 calcium flux, at 10 µM; stronger effect = higher value.
Sequence of Short transient receptor potential channel 4 (Mus musculus) (Q9QUQ5 whole entry, looked up): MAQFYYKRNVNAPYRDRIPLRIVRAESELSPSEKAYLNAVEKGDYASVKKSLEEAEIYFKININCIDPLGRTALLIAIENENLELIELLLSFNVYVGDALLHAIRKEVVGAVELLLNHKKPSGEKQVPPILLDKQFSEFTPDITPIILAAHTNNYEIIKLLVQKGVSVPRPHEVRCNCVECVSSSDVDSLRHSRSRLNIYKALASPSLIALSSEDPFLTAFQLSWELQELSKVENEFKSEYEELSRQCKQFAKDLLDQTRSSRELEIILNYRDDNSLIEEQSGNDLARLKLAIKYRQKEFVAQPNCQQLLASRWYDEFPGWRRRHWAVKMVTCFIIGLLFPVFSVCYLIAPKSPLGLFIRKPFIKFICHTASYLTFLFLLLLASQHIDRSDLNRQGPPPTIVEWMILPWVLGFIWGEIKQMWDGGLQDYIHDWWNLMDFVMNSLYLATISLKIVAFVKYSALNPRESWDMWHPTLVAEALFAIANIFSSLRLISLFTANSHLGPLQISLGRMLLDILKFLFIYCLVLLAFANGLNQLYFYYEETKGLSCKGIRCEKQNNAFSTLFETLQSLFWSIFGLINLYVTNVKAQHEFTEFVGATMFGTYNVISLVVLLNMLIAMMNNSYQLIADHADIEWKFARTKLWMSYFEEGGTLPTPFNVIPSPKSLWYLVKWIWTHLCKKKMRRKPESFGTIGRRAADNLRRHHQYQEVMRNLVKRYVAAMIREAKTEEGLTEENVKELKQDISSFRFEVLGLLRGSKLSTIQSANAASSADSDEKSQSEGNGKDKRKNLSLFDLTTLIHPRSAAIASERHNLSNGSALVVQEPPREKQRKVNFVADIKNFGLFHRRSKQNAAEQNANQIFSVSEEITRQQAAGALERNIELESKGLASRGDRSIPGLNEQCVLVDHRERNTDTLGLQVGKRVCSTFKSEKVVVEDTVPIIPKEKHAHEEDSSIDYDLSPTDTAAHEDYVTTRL
Assay [13] in a line: serotonin-gated TRPC4 signal block – cell-based, second counter screen, HEK293 TRPC4/5HT1a, Fluo-4, counter-screen for TRPC4 inhibitor project, confirmation (AID 434978;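 active = primary screen active whose calcium signal fell more than 3 SD beyond the full-serotonin control mean in both duplicate plates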;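 as to outcome: serotonin given first at submaximal then at maximal dose after compound preincubation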). Conditions: Fluo-4 calcium flux, at 10 µM, serotonin added to trigger calcium flux; stronger effect = higher value. (In general: A counterscreen serves to expose hits that act by an unwanted route or on another target.)

Assay [14] has as its system TRPC4 (mouse), co-expressed with 5HT1a in HEK293. The assay is described as follows: enhancement of serotonin-evoked TRPC4 response – cell-based, second counter screen, HEK293 TRPC4/5HT1a, Fluo-4, counter-screen for TRPC4 potentiator project, confirmation (AID 434979;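 active = signal rise over 3 SD above mean of control wells given weak agonist, in both repeats and first screen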). Conditions: Fluo-4 calcium flux, at 10 µM, serotonin added at its EC20 dose; stronger effect = higher value.
Assay [15] in a line: nonspecific calcium rise without TRPC4 – cell-based, HEK293 mu-opioid receptor line, counter-screen for TRPC4 activator project, confirmation (AID 449723;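 active = hit in primary screen, with calcium signal over 5 SD above buffer well mean in both duplicates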;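 also: counter screen cells carry the mu-opioid receptor alone and lack TRPC4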). Conditions: HEK293 mu-opioid cells, Fluo-4 calcium fluorescence, at 10 µM; stronger effect = higher value.
Assay [16] in a line: nonspecific potentiation of DAMGO calcium response – cell-based, HEK293 mu-opioid receptor line, counter-screen for TRPC4 allosteric potentiator project, confirmation (AID 449724;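 active = calcium signal rise more than 3 SD above the low-dose agonist control mean, in both duplicate plates and the primary screen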;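 also: HEK293 cells carrying mu-opioid receptor only with no TRPC4 channel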). As to conditions: HEK293 mu-opioid receptor cells, Fluo-4 calcium flux, at 10 µM, compound added before EC20 DAMGO stimulus; stronger effect = higher value.

As to `COc1ccc(C(CNC(=O)c2oc3ccc(Cl)cc3c2C)N2CCCCC2)cc1` (centres undefined), the outcome in assay [1], in assay [2], in assay [3], in assay [4], in assay [6] and in assay [7] was inactive. Moreover, the outcome in assay [8], in [9], in [10], in assay [11], in assay [12] and in [13] was inactive. The outcome in assay [14], in [15] and in assay [16] was inactive. Moreover, the inhibition in [5] was 83% (active).

`Cc1ccc2cc(CN(CCCN3CCOCC3)C(c3nnnn3Cc3ccco3)C(C)C)c(=O)[nH]c2c1C` (centres undefined): the result in [1], in assay [2], in [3], in [4], in assay [7] and in [8] was inactive. Also, the compound was called inactive in assay [9], in [10], in assay [11], in assay [12], in [13] and in assay [14]. Besides, the outcome in assay [15] and in assay [16] was inactive. In addition, the inhibition is 98% (active) in assay [5] and 72% (active) in [6].

Consider `CN(C)C(CNC(=O)c1ccccc1OCc1ccc(Cl)cc1)c1ccco1` (centres undefined), for which the outcome in assay [1], in [2], in [3], in [4], in assay [7] and in assay [8] was inactive. Besides, the outcome in [9], in assay [10], in assay [11], in [12], in assay [14] and in assay [15] was inactive. For the same compound, in [16], the outcome was inactive. Moreover, the inhibition in [5] is 84% (active); in [6], 62% (active); in [13] it was 23% (active).

For the compound `Cc1cccc(-c2nnc(SCc3nc4ccccc4[nH]3)n2Cc2ccco2)c1`, the outcome in assay [1], in [2], in [3], in assay [4], in assay [6] and in [7] was inactive. Also, the outcome in assay [8], in assay [9], in assay [10], in assay [11], in [12] and in [14] was inactive. In addition, the outcome in assay [15] and in assay [16] was inactive. Moreover, the inhibition in [5] was 90% (active); in assay [13], 26.7% (active).

On to `CSCCNCc1cn(-c2ccc(F)cc2F)nc1-c1ccccc1C`, for which the outcome in assay [1], in assay [2], in assay [3], in [4], in assay [6] and in [7] was inactive. Besides, the outcome in [8], in [9], in assay [10], in assay [11], in [12] and in [13] was inactive. Besides, the outcome in [14], in [15] and in assay [16] was inactive. Moreover, the inhibition in assay [5] is 91% (active).

Regarding `COc1ccc(C(c2nnnn2C2CCCC2)N2CCN(c3ccccc3)CC2)cc1` (centres undefined), the outcome in [1], in assay [2], in [3], in [4], in assay [6] and in [7] was inactive. Also, the outcome in assay [8], in assay [9], in [10], in assay [11], in assay [12] and in assay [13] was inactive. The outcome in [14], in assay [15] and in [16] was inactive. In addition, the inhibition in assay [5] is 52% (active).

For the compound `O=[N+]([O-])c1cccc(N(CC(O)CN2CCCC2)S(=O)(=O)c2ccccc2)c1` (centres undefined), the outcome in [1], in assay [2], in [3], in [4], in assay [6] and in [7] was inactive. Further, the result in [8], in assay [9], in assay [10], in assay [11], in assay [12] and in [13] was inactive. The outcome in assay [14], in [15] and in [16] was inactive. Further, in assay [5], the inhibition is 101% (active).

On to `O=C(COC(=O)c1cccc([N+](=O)[O-])c1)c1ccc2c(c1)OCO2`, for which the outcome in assay [1], in assay [2], in assay [3], in assay [4], in assay [7] and in assay [8] was inactive. In addition, the compound was called inactive in [9], in assay [10], in assay [11], in assay [12], in assay [14] and in assay [15]. Besides, in assay [16], the result was inactive. Moreover, the values for the inhibition in assay [5], in assay [6] and in assay [13] were 89% (active), 59% (active) and 25.3% (active), respectively.

As to `COC(=O)CSc1nn(-c2ccc(F)cc2)c(=S)s1`, the outcome in assay [1], in assay [2], in assay [3], in assay [4], in assay [7] and in assay [8] was inactive. For the same compound, the compound was called inactive in [9], in [10], in assay [11], in [12], in [14] and in assay [15]. Besides, the outcome in assay [16] was inactive. Besides, the figures for the inhibition in [5], in [6] and in assay [13] were 90% (active), 39% (active) and 39.2% (active), respectively.

`O=C(C1CCN(CC2CC=CCC2)CC1)N(CCc1ccccc1)Cc1ccccc1` (centres undefined): the result in [1], in [2], in assay [3], in assay [4], in assay [6] and in assay [7] was inactive. In addition, the result in assay [8], in assay [10], in assay [11], in [12], in [14] and in [15] was inactive. For the same compound, the outcome in assay [16] was inactive. The figures for the inhibition in assay [5], in assay [9] and in assay [13] were 53% (active), 32.5% (active) and 40.1% (active), respectively.

As to `c1ccc2[nH]c(CCCCc3nc4ccccc4[nH]3)nc2c1`, the outcome in assay [1], in assay [2], in [3], in [4], in assay [7] and in assay [8] was inactive. Further, the compound was called inactive in assay [9], in [10], in assay [11], in assay [12], in assay [14] and in assay [15]. The result in [16] was inactive. For the same compound, the figures for the inhibition in assay [5], in assay [6] and in assay [13] were 85% (active), 55% (active) and 40.6% (active), respectively.

As for `Cn1c(NCc2ccccc2O)nc2ccccc21`, the result in assay [1], in assay [2], in assay [3], in assay [4], in assay [6] and in [7] was inactive. Further, the outcome in [8], in [9], in assay [10], in assay [11], in assay [12] and in assay [13] was inactive. Besides, the result in assay [14], in assay [15] and in assay [16] was inactive. Moreover, the inhibition in assay [5] was 62% (active).

Take `Cc1ccc(CNC(C)c2ccccc2)cc1` (centres undefined): the outcome in [1], in [2], in assay [3], in [4], in assay [6] and in assay [7] was inactive. Moreover, the result in [8], in assay [9], in assay [10], in assay [11], in [12] and in [14] was inactive. The result in assay [15] and in assay [16] was inactive. Also, the inhibition was 92% (active) in [5] and 30.6% (active) in assay [13].

Regarding `CC(C)NCC(O)COCCOc1ccc(C(C)(C)C)cc1` (centres undefined), the outcome in assay [1], in assay [2], in [3], in assay [4], in assay [7] and in assay [8] was inactive. Moreover, the result in assay [9], in assay [10], in [11], in assay [12], in assay [14] and in assay [15] was inactive. For the same compound, the outcome in assay [16] was inactive. For the same compound, the inhibition in [5] was 97% (active); in assay [6], 59% (active); in assay [13], 28.6% (active).
